Screens: PubChem, National Center for Advancing Translational Sciences (NCATS)
This is a sample that favours compounds with a hit; in the whole collection about 7.5% have one here.
KinaseGlo FLuc – Counterscreen for Luciferase (Kinase-Glo TM) Inhibition. Luciferin 4-monooxygenase (Photuris pensylvanica), Q27757. Kinase-Glo luciferase, ATP luminescence, 8 min. Potency, µM (doses to about 38.3 µM), most hits filed as inhibitors. 200,000 compounds, 0.28% hits; note: nearly all actives have a fitted effect of over 60% in size
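Light output from Kinase-Glo luciferase with luciferin and 10 uM ATP in 50 mM imidazole pH 7.2, KCl, MgCl2, Tween 20, BSA; compound pin-delivered, 8-min ambient incubation, then luminescence read.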
SMN2 splice enh – qHTS Assay for Enhancers of SMN2 Splice Variant Expression | HEK293 SMN2-luciferase splicing reporter, luminescence, 30-36 h | Potency, µM (highest dose often 46.1 µM), actives largely listed as activators | 210,000 compounds, 2.8% hits | AID 1458, 2008; note: nearly all actives have a fitted effect of over 55% in size
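HEK293 cells carry an SMN2 […]–luciferase reporter in which exon 7 inclusion puts luciferase in frame. Cells were plated 10-12 h before compound addition, then incubated 30-36 h at 37C. ONE-Glo luminescence was read; sodium butyrate at 4.5 mM final served as control.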
ELG1 genotoxic – qHTS screen for small molecules that induce genotoxicity in human embryonic kidney (HEK293T) cells expressing luciferase-tagged ELG1 | Potency, µM (titrated, usually from 46 µM), usual class: activators | AID 504466, 2011 | HEK293T ELG1-luciferase reporter, luminescence, 16 h | 330,000 compounds, 1.3% hits; note: nearly all actives have a fitted effect of over 60% in size
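Genotoxic stress is detected as increased luminescence from luciferase-tagged ELG1 in HEK293T cells, measured with ONE-Glo after a 16 hr treatment at 37 °C.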
FLuc modulator – qHTS profiling assay for firefly luciferase inhibitor/activator using purifed enzyme and Km concentrations of substrates (counterscreen for miR-21 project) | AID 588342, 2011 | Potency, µM (doses to about 57.5 µM), hits mostly inhibitors | 360,000 compounds, 6.9% hits | purified FLuc, Km substrates, luminescence inhibition; note: nearly all actives have a fitted effect of over 55% in size
Target sequence (P08659 whole entry, looked up): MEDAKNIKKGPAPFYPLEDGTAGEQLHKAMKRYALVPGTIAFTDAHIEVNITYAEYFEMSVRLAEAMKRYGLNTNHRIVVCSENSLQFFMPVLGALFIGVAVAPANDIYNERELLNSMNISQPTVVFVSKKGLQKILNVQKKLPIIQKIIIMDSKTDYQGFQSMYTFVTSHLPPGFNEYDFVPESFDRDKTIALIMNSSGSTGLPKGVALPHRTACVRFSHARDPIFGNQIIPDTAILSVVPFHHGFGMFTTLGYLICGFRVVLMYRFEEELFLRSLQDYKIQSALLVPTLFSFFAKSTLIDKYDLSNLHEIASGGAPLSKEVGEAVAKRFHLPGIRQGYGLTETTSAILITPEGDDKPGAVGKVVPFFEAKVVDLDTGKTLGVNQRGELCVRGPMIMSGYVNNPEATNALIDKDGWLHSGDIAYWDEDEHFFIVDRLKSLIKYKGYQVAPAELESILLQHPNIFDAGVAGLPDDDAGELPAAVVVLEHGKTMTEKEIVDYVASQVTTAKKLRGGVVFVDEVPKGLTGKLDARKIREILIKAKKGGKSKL
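Purified P. pyralis luciferase, 10 nM final, with Km-level 10 uM D-luciferin and 10 uM ATP in 50 mM Tris acetate pH 7.5, 10 mM Mg acetate, 0.01% Tween-20, 0.05% BSA; 6-point qHTS titration about 60 µM downward; luminescence read.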
Rab9 promoter act – qHTS Assay for Rab9 Promoter Activators; Huh7 Rab9 promoter-luciferase reporter, luminescence, 24 h; 320,000 compounds, 2.8% hits; Potency, µM (highest dose often 9.22 µM), actives largely listed as activators; AID 485297, 2010; note: nearly all actives have a fitted effect of over 60% in size
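Huh7 reporter line, Rab9 promoter upstream of luciferase. Compound exposure 24 h at 37 °C in reduced-serum medium with 10% FBS. Read-out: luminescence.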
NPC1 prom act – qHTS Assay for NPC1 Promoter Activators; Huh7 NPC1 promoter luciferase reporter, 24 h; Potency, µM (series often up to 9.22 µM), most hits filed as activators; 320,000 compounds, 2.4% hits; AID 485313, 2010; note: nearly all actives have a fitted effect of over 60% in size
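Luminescence read-out of NPC1 promoter-driven luciferase in stably transfected Huh7 cells; compounds delivered in DMSO and left 24 h at 37C, 5% CO2, qHTS titration format.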
A number is an active result; i = inactive; ? = inconclusive; nt = no result shown; [ ] = another dose, or the depositor's remark. Calls come from the whole dose curve; as a rule, active = well fitted curve in the direction sought with a large enough effect; inconclusive = small, poorly fitted or top-dose-only effect, or another doubt; inactive = no such curve, though single readings can be large; an effect the other way counts as inactive or inconclusive.

SMILES	KinaseGlo FLuc	SMN2 splice enh	ELG1 genotoxic	FLuc modulator	Rab9 promoter act	NPC1 prom act
COc1ccc(/C=C/C(=O)OCC(=O)N2CCCCCC2)c(OC)c1	nt	nt	i	?	i	i
CCOC(=O)c1cnc(-c2ccccc2)nc1C(F)(F)F	i	i	i	?	i	i
CC(C)(C)c1ccc(C2Sc3ccccc3NC3=C2C(=O)c2ccccc23)cc1 (centres undefined)	nt	i	nt	i	nt	nt
COc1cc(SC)ccc1C(=O)Nc1ccc(C)cc1C	i	13µM	?	2.7µM	3.5µM	2.5µM
Cc1nn(C)c2c1c(C(F)(F)F)cc(=O)n2CC(=O)N1CCCCC1C (centres undefined)	nt	nt	nt	i	nt	nt
Cc1ccc(/C=N/NC(=O)Nc2ccccc2)o1	i	11.2µM	?	10.7µM	3.16µM	2.51µM
CC(C(=O)O)c1ccc(N2Cc3ccccc3C2=O)cc1 (centres undefined)	?	1.3µM	i	0.27µM	0.32µM	0.089µM
Cc1ccc2scc(N3CCN(c4cccc(C(F)(F)F)c4)CC3)c(=O)c2c1	nt	nt	nt	i	nt	nt
COc1ccc(Nc2nnc(SCC3CCCO3)s2)cc1 (centres undefined)	i	i	i	19µM	?	i
O=C(CCn1c(=O)sc2ccccc21)NCCC1=CCCCC1	i	i	i	i	i	i
Cc1csc(Nc2nc(N)c(C(=O)Nc3cc(Cl)ccc3F)o2)n1	nt	nt	i	?	i	i
COc1ccccc1C1Nc2c(sc3nc(C)cc(C)c23)C(=O)N1c1ccccc1 (centres undefined)	nt	12.6µM	nt	?	nt	nt
C/C(=N\NC(=O)c1ccc(Cl)cc1)c1ccc(N2CCOCC2)cc1	i	i	i	i	i	i
O=C(Nc1ccccc1N1CCOCC1)c1cnccn1	i	i	i	i	i	i
O=C(c1ccc2c(c1)N(Cc1ccccc1)C(=O)c1ccccc1S2(=O)=O)N1CCN(c2ccccn2)CC1	nt	i	nt	i	nt	nt
CCOc1ccccc1C(=O)Nc1ccc(S(=O)(=O)N2CCOCC2)cc1	i	i	i	i	i	i
Cc1ccnc2nc(C(=O)OCC(=O)N(CC(C)C)C3CCS(=O)(=O)C3)nn12 (centres undefined)	nt	nt	i	i	i	i
CCc1ccn2cc(-c3cc(-c4ccccc4)no3)nc2c1	nt	nt	?	0.0675µM	i	i
Cc1cc(C(=O)COC(=O)c2nc3nccc(C)n3n2)c(C)n1CC1CCCO1 (centres undefined)	i	i	i	i	i	i
C=CCOc1ccc(-c2n[nH]c(=S)o2)cc1	i	nt	i	24µM	i	i
Cc1nc(N/N=C\c2ccc3c(c2)OCO3)sc1C	nt	nt	?	1.9µM	0.32µM	1.6µM
CC(=O)Nc1cccc(NC(=O)c2ccc(COc3ccccc3)cc2)c1	nt	nt	14.6µM	2.13µM	2.82µM	2.82µM
CC(=O)NC12CC3CC(C1)CC(C(=O)N(C)CC(=O)Nc1ccccc1Cl)(C3)C2	nt	nt	i	i	i	i
CC1(C)Cc2c(sc(NC(=O)c3ccc(Br)o3)c2C#N)CO1	i	13µM	i	2.4µM	3.5µM	2.5µM
O=[N+]([O-])c1ccc(Cl)c(S(=O)(=O)Nc2cccc(-c3ccc(N4CCCC4)nn3)c2)c1	nt	nt	i	15.1µM	i	i
SMILES	KinaseGlo FLuc	SMN2 splice enh	ELG1 genotoxic	FLuc modulator	Rab9 promoter act	NPC1 prom act
CN(CC(=O)Nc1ccc(F)cc1)C(=O)CCc1ccccc1	nt	nt	i	i	i	i
O=C(CCC(=O)N1CCN(c2ccc(F)cc2)CC1)N1CCN(c2ccc(F)cc2)CC1	nt	nt	i	i	i	i
CC1=CC(=C2C(=O)c3ccccc3C2=O)C=C(C)N1Cc1ccco1	i	14µM	i	3.4µM	1.6µM	2.2µM
Cc1ccc(-c2cc(C(=O)NNC(=O)c3csc(N4CCOCC4)n3)c3ccccc3n2)cc1	nt	nt	i	13µM	i	i
COc1ccc(CCNC(=O)c2ccccc2)cc1	nt	nt	i	?	i	i
COc1ccc(N/C=C\C(=O)c2ccc3c(c2)OCO3)cc1OC	i	i	?	1.69µM	i	i
COC(=O)c1ccccc1NC(=O)c1cc(-c2cccs2)on1	i	i	i	i	2.2µM	i
COc1ccc2sc(NC(C)=O)nc2c1	i	18µM	9.2µM	17µM	?	2.5µM
Cc1ccc(CCNC(=O)C(NS(=O)(=O)c2ccc3c(c2)oc(=O)n3C)C(C)C)cc1 (centres undefined)	nt	i	nt	i	nt	nt
Cc1nc(N2CCN(C(=O)c3ccco3)CC2)c2c3c(sc2n1)CCCC3	i	i	i	i	i	i
Cc1cc(C)n2nc(C(=O)Nc3ccc4c(c3)CCC4)nc2n1	i	11µM	?	13µM	3.5µM	?
Cc1cccc(Nc2nnc(SCc3cn4ccsc4n3)s2)c1	i	i	i	17µM	i	i
Cc1ccc(OC(=O)c2ccncc2)c(C)c1	nt	nt	i	i	i	i
COc1ccc(CNC(=O)[C@@H](NC(=O)C2CCN(S(=O)(=O)c3ccc(C)cc3)CC2)C(C)C)cc1OC	nt	nt	i	i	i	i
O=C1C[C@H]2[C@H](CO)[C@@H](OC(=O)c3ccc(-c4ccccc4)cc3)C[C@H]2O1	nt	nt	i	5.4µM	?	?
O=C(c1cc(COc2cccc(C(F)(F)F)c2)on1)N1CCC(Oc2cccnc2)CC1	nt	nt	i	i	i	i
CCC(=O)NCCc1sc2nc(-c3ccc(OC)cc3)nn2c1C	nt	nt	nt	19µM	nt	nt
CCOC(=O)Cc1c(C)nc2c(-c3cccc(Br)c3)cnn2c1C	i	i	i	i	i	i
COc1ccc(-c2nc3ccccc3s2)cc1NC(=O)c1cccc(F)c1	nt	nt	nt	i	nt	nt
CCCc1nnc(NC(=O)CCC(=O)Nc2ccc(Cl)cc2)s1	nt	nt	?	i	i	i
CC(C)(C)c1ccc(OC(=O)Nc2ccc(O)c(C(=O)O)c2)cc1	i[7.66 µM]	i[9.22 µM]	i	1.2µM	i	i
CC(C)CN(C(=O)C1CSC2(C)CCC(=O)N12)c1c(N)n(Cc2ccccc2)c(=O)[nH]c1=O (centres undefined)	nt	nt	i	i	i	i
COc1ccc(NC(=O)Nc2nnc(N3CCCCC3C)s2)cc1OC (centres undefined)	i	i	i	17µM	i	i
Cc1ccccc1C(=O)Oc1ccc2ccc(O)cc2c1	nt	nt	5.8µM	6.7µM	i	?
CCOC(=O)c1c(C)[nH]c(C)c1S(=O)(=O)N1CCC(C(=O)NCc2ccc(OC)cc2)CC1	nt	nt	nt	i	nt	nt
CCOC(=O)c1c(C)[nH]c(C(=O)COC(=O)CNC(=O)C2CCCCC2)c1C	i	?	i	3µM	i	i
c1ccc(-c2nc(-c3ccncc3)no2)cc1	i	?	nt	12µM	nt	nt
COc1ccccc1C(=O)Nc1nc2ccc(S(C)(=O)=O)cc2s1	i	i	i	?	?	i
CC(Oc1ccccc1F)C(=O)Nc1ccc2ccccc2c1 (centres undefined)	i	3.5µM	i	?	i	i
Cc1c(/C(O)=C2\C(=O)C(=O)N(CCN(C)C)C2c2cccnc2)cnn1-c1ccccc1 (centres undefined)	i	i	i	i	i	i
